Among all 300,000 compounds or so, about 5,400 (1.8%) were called active. Entries that show only a call come without a potency. Another 28% or so got no clear call; they are omitted. The call rests on the fitted dose curve; tested in HEK293 cells. The sample as a whole holds a higher share of actives than the screen did.
assay: qHTS for inhibitors of binding or entry into cells for Marburg Virus; conditions: Marburg virus pseudotyped entry inhibition, cell reporter; series mostly up to 37.8 µM
Potency means the concentration at half of the fitted maximal effect.

Row | SMILES | Potency
1 | COc1ccc2oc(N)nc2c1 | inactive
2 | COCCN1C(=O)N(c2ccc(Cl)cc2)C(=O)C1CC(=O)Nc1cc(OC)cc(OC)c1 (stereo not drawn) | inactive
3 | CCN(C(=O)COC(=O)c1c(C)nn(-c2ccccc2)c1Cl)c1c(N)n(Cc2ccccc2)c(=O)[nH]c1=O | inactive
4 | Cc1ccc(Nc2nnc(SC(C)C(=O)NC3CC3)s2)cc1 (stereo not drawn) | inactive
5 | O=C1CCCCC1Sc1ccc(Cl)cc1[N+](=O)[O-] (stereo not drawn) | inactive
6 | C[C@]12CC[C@H](O)CC1=CCC1C2CC[C@@]2(C)C1CC[C@@H]2NC(=O)CCC(=O)O (stereo partly drawn) | inactive
7 | O=C1NC(Nc2nc3ccccc3s2)(C(F)(F)F)C(=O)N1C1CCCCC1 (stereo not drawn) | 6.51 µM (active)
8 | CC(=O)c1ccc(S(=O)(=O)Nc2ccc(-c3ccc4nncn4n3)cc2)cc1 | inactive
9 | O=C(Nc1ccc(Cl)cn1)[C@H]1CCCN1S(=O)(=O)c1ccccc1 | inactive
10 | Cc1cc(C)c(S(=O)(=O)N2CCCC2CNC(=O)c2ccc3c(c2)OCO3)c(C)c1 (stereo not drawn) | inactive
11 | COc1ccccc1C(=O)NCCC(=O)NC(C)CCc1ccccc1 (stereo not drawn) | inactive
12 | Cc1cccc2cc(CN(Cc3nnnn3Cc3ccccc3)C3CCCC3)c(=O)[nH]c12 | 16.4 µM (active)
13 | COc1ccccc1CNC(=O)CSc1nc(=O)n(Cc2ccncc2)c2c1CCC2 | inactive
14 | O=C(NCCc1ccccc1)c1c[nH]c2ccc(F)cc2c1=O | inactive
15 | Cc1ccc(NC(=O)CSc2nc(=O)n(CCN(C)C)c3c2CCCC3)c(C)c1 | inactive
16 | Cn1c(=O)c2c(nc(NCCNC(=O)c3ccco3)n2Cc2ccccc2F)n(C)c1=O | inactive
17 | CC1CN(CCCOc2ccccc2-c2ccccc2)CC(C)O1 (stereo not drawn) | inactive
18 | O=C(NNc1c2ccccc2nc2ccccc12)c1cc2ccccc2cc1O | 3.16 µM (active)
19 | CC(C)c1ccc(Cn2c(COc3ccccc3)nc3ccccc32)cc1 | inactive
20 | COc1ccc(S(=O)(=O)NCc2cccnc2)cc1NC(=O)c1ccc(C)cc1 | inactive
21 | CCOc1cc(C)c(S(=O)(=O)NCc2ccccn2)cc1C | inactive
22 | CCN(CC)CCCC(C)n1c2nc(=O)[nH]c(=O)c-2nc2cc(Cl)ccc21 (stereo not drawn) | 5.62 µM (active)
23 | CC(C)(C)NCC(O)COc1cccc2[nH]c(=O)[nH]c12 (stereo not drawn) | inactive
24 | COc1ccc(OCC(=O)NCCS(=O)(=O)N2CCN(c3ccc(F)cc3)CC2)cc1 | inactive
25 | COC(=O)NC1(C(F)(F)F)NC(=O)N(C2CCCCC2)C1=O (stereo not drawn) | inactive
26 | COc1ccccc1N(CC(=O)Nc1c(C)n(C)n(-c2ccccc2)c1=O)S(=O)(=O)c1ccccc1 | inactive

Row | SMILES | Potency
27 | COC(=O)C1=C(C)NC(=S)NC1c1ccc(OCC(=O)N2CC(C)OC(C)C2)c(OC)c1 (stereo not drawn) | inactive
28 | CC(=O)c1c(O)c(C)c(O)c(Cc2c(O)c3c(c(C(=O)/C=C\c4ccccc4)c2O)OC(C)(C)C=C3)c1O | 3.16 µM (active)
29 | Cc1ccc(S(=O)(=O)N2CCCC(C(=O)N3CCN(C)CC3)C2)cc1 (stereo not drawn) | inactive
30 | CCOC(=O)c1cn(CC(=O)Nc2ccc(C(C)C)cc2)nn1 | inactive
31 | N=c1c2c(-c3ccccc3)c(-c3ccccc3)n(Cc3ccccc3)c2ncn1CCCO | 5.8 µM (active)
32 | Cc1noc(/C=C/c2ccco2)c1S(=O)(=O)N1CCC(C(=O)Nc2ccc(Cl)cn2)CC1 | 6.51 µM (active)
33 | Cc1ccc(S(=O)(=O)N(C)C)cc1NC(=O)C1Cc2ccccc2CN1C(=O)c1ccco1 (stereo not drawn) | inactive
34 | O=C(CCCO)N/N=C/c1cc(Br)ccc1O | inactive
35 | CCn1nnc2cc(C(=O)Nc3ccc(C(=O)OC(C)C)cc3)ccc21 | inactive
36 | COc1cccc(C(=O)Nc2c3c(nn2-c2cccc(C)c2C)CS(=O)(=O)C3)c1OC | 18.3 µM (active)
37 | CCOC(=O)CCP(=O)(O)C(O)(c1ccccc1)c1ccccc1 | inactive
38 | CN(C)c1ccc(NC(=S)N(CCc2ccccc2)C2CC(=O)N(c3c(Cl)cccc3Cl)C2=O)cc1 (stereo not drawn) | 4.47 µM (active)
39 | O=C(COc1ccc(Br)cc1F)NCC1(N2CCCCC2)CCCCC1 | 10 µM (active)
40 | CCNC(=O)CCc1nc(-c2ccc(C)cc2)no1 | inactive
41 | Cc1ccc(C(=O)N/C(=C\c2cn(C)c3ccccc23)C(=O)N2CCN(C)CC2)cc1 | inactive
42 | O=C(O)[C@@H]1CCCN1c1ncnc2sc3c(c12)CCC3 | inactive
43 | Cc1ccccc1CCNC(=O)C1CCC(=O)N(Cc2ccc(Cl)cc2)C1 (stereo not drawn) | inactive
44 | CC(=O)c1ccc(N2CCN(C(=O)CCc3ccccc3)CC2)cc1 | inactive
45 | CC(C)(C)S(=O)(=O)c1ccccc1-c1noc(-c2ccccc2)c1C(N)=O | inactive
46 | CC(C)(C)C(=O)Nc1cccc(-c2ccc[nH]2)n1 | inactive
47 | O=C(Nc1c[nH]c(=O)[nH]c1=O)OCc1ccccc1 | inactive
48 | Cc1cc(C)cc(OCC(=O)Nc2nc3ccc([N+](=O)[O-])cc3s2)c1 | inactive
49 | CCOc1ccc2ccccc2c1/C=N/NC(=O)c1c(C)cc(C)[nH]c1=O | inactive
50 | Cn1c(=O)c2c(nc(NCCc3ccccc3)n2Cc2ccccc2)n(C)c1=O | 7.3 µM (active)
51 | c1ccc(-c2cn3cccnc3n2)cc1 | inactive
52 | CC1CN(C(=S)SCC(=O)c2ccccc2)CC(C)O1 (stereo not drawn) | inactive

Row | SMILES | Potency
53 | CCOC(=O)C1(Cc2ccccc2C)CCCN(C(=O)c2ccc(COC)o2)C1 (stereo not drawn) | inactive
54 | COc1ccc2[nH]c3c(c2c1)CCN(C(=O)CCC1CCCC1)C3c1ccc(F)cc1 (stereo not drawn) | 0.631 µM (active)
55 | Cc1cc(Br)ccc1NC(=O)c1cnc(N2CCN(c3ccccn3)CC2)c2ccccc12 | 9.2 µM (active)
56 | NC(=S)NN=C1CCCC(C(F)(F)F)C1 (stereo not drawn) | inactive
57 | COc1ccc(Cn2nnc3c(=O)[nH]c(C4CCN(C(=O)c5ccccc5Cl)CC4)nc32)cc1 | inactive
58 | O=C(NCc1nnc(SCC(=O)N2CCCCCC2)o1)c1ccc(F)cc1 | inactive
59 | COc1ccccc1C(=O)c1ccccc1C(=O)c1ccccc1 | inactive
60 | CN(C)/N=C/c1cn(-c2ccccc2)nc1-c1cccnc1 | inactive
61 | O=C(Nc1c2c(nc3ccccc13)CCCC2)c1ccccc1Br | inactive
62 | Cc1ccc(NC(=O)CSCC(=O)Nc2sccc2C#N)cc1 | inactive
63 | O=[N+]([O-])c1ccccc1OCCCCN1CCCCC1 | inactive
64 | COc1cc(OC)cc(C(=O)Nc2nnc(SCC(=O)NCC3CCCO3)s2)c1 (stereo not drawn) | inactive
65 | Cc1nnc(NC(=O)C(c2ccccc2)c2ccccc2)s1 | inactive
66 | CCC(=O)N(Cc1cc2cc(OC)ccc2[nH]c1=O)c1ccccc1C | inactive
67 | c1ccc(Nc2nc(N3CCOCC3)c3ccccc3n2)cc1 | 12.6 µM (active)
68 | CC(=O)Nc1ccc(Nc2ncnc3c2nnn3Cc2ccccc2Cl)cc1 | inactive
69 | CCOc1cc(N2CCOCC2)c(OCC)cc1NC(=O)COC(=O)[C@H](Cc1c[nH]c2ccccc12)NC(C)=O | inactive
70 | COc1ccccc1NC(=O)C(C)OC(=O)c1ccc(-n2cnnn2)cc1 (stereo not drawn) | inactive
71 | O=C(CC1SC(N2CCCC2)=NC1=O)Nc1ccc(C(=O)NCCc2ccc(F)cc2)cc1 (stereo not drawn) | inactive
72 | O=C(c1ccc(N2CCOCC2)c([N+](=O)[O-])c1)N1CCN(c2ccccc2F)CC1 | inactive
73 | O=C1c2ccccc2C(=O)N1CCCCCCN1C(=O)c2ccccc2C1=O | inactive
74 | COc1ccc(S(=O)(=O)Nc2ccc(S(=O)(=O)N3CCCCC3)cc2)cc1OC | inactive
75 | COc1ccc(CCNC(=O)CSc2nc3[nH]ncc3c(=O)n2-c2cccc(C(F)(F)F)c2)cc1OC | inactive
76 | COCCNc1nc(N)c([N+](=O)[O-])c(N2CCCCCC2)n1 | inactive
77 | CC1=NN(C(=O)CCc2ccccc2O)C(O)(C(F)(F)F)C1 (stereo not drawn) | inactive
78 | FC(F)(F)Oc1ccc(NC(=S)NCc2ccccc2)cc1 | 11.2 µM (active)

Row | SMILES | Potency
79 | COc1ccc(N2CC(C(=O)N[C@@H](C)C(=O)N3CCCCC3)CC2=O)cc1 (stereo partly drawn) | inactive
80 | CC/C(=C\c1ccc(Cl)cc1)c1ccncc1 | inactive
81 | O=C(/C=C/c1ccccc1)c1ccccc1O | inactive
82 | CC(C)(C)C(=O)Cn1c(NCCO)nc2ccccc21 | inactive
83 | CCCCCOc1ccc(CSC2=NCCN2)cc1[N+](=O)[O-] | inactive
84 | O=C(OCC(=O)N1CCN(C(=O)c2ccco2)CC1)c1c(Cl)cccc1Cl | inactive
85 | COc1cccc(N(CC(=O)NC2CCCCCC2)S(=O)(=O)c2ccccc2)c1 | inactive
86 | CCC(C(=O)OCCN(CC)CC)c1ccccc1 (stereo not drawn) | inactive
87 | COc1cc(/C=C2\SC(=S)N(Nc3ncc(C(F)(F)F)cc3Cl)C2=O)cc(OC)c1OC | inactive
88 | O=c1nc(NO)ccn1C1CCCO1 (stereo not drawn) | inactive
89 | O=C(c1cnn(-c2ccc(Cl)cc2)c1)c1ccccc1O | 3.55 µM (active)
90 | O=C(Nc1ccc(S(=O)(=O)NCC2CCCO2)cc1)c1ccc(F)cc1 (stereo not drawn) | inactive
91 | COc1ccc(N(CC(=O)N2CCOCC2)S(=O)(=O)c2ccccc2)cc1Cl | inactive
92 | COC(=O)Cc1ccc(NC(=S)NCc2ccccc2)cc1 | inactive
93 | Cc1ccc(NS(=O)(=O)c2ccc(C)c(NC(=O)COc3ccc4ccccc4c3)c2)c(C)c1 | 11.2 µM (active)
94 | COc1cc(CC(=O)Nc2nc(-c3ccc(F)c(F)c3)cs2)cc(OC)c1OC | 7.94 µM (active)
95 | COc1ccc(OC)c(NC(=O)CN2CCN(C(=O)c3ccco3)CC2)c1 | inactive
96 | Cc1cc(C(F)(F)F)nc(SCC(=O)Nc2nccs2)n1 | inactive
97 | COc1cccc(CNC(=O)CCC2CCCN(C(=O)c3ccc(F)c(Cl)c3)C2)c1 (stereo not drawn) | inactive
98 | O=C(NC1CCCC1)C(c1ccco1)N(C(=O)c1ccco1)c1ccc(F)cc1 (stereo not drawn) | inactive
99 | O=C(Nc1ccc(S(=O)(=O)N2CCCCCC2)cc1)c1c(F)cccc1F | inactive
100 | Cc1cccc(N(C)C(=O)c2cc3c(=O)[nH]c4ccc(C)cc4c3s2)c1 | 3.55 µM (active)
101 | CCn1c(SCC(=O)Nc2ccc(Br)cc2)nc2sc3c(c2c1=O)CCN(C)C3 | inactive
102 | COc1ccc(OC)c(NC(=O)c2sc3nc(C)cc(C)c3c2N)c1 | inactive
103 | O=[N+]([O-])c1ccc(S(=O)(=O)Nc2cccc(-c3ccc(N4CCCC4)nn3)c2)cc1 | inactive

— PubChem BioAssay AID540276 (National Center for Advancing Translational Sciences (NCATS), 2011)
